# Test results: PMC5540273 (PLoS ONE, 2017)
# Key:
# Settings in all cases: concentration: 1 μM, replicates: in singlicate; n = 1
# MAPKAPK5 = test system: MAPKAPK5
# MARK1 = test system: MARK1
# MARK2 = test system: MARK2
# MARK3 = test system: MARK3
# MARK4 = test system: MARK4
# MAST1 = test system: MAST1
# MEK1 = test system: T1, MEK1
# T1 construct: gene MAP2K1
# MEK2 = test system: T2, MEK2
# T2 construct: gene MAP2K2
# MEK3 = test system: T3, MEK3
# T3 construct: gene MAP2K3
# MEK4 = test system: T4, MEK4
# T4 construct: gene MAP2K4
# 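Also: KINOMEscan kinase panel screen.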
SMILES,%Inh (MAPKAPK5) [%],%Inh (MARK1) [%],%Inh (MARK2) [%],%Inh (MARK3) [%],%Inh (MARK4) [%],%Inh (MAST1) [%],%Inh (MEK1) [%],%Inh (MEK2) [%],%Inh (MEK3) [%],%Inh (MEK4) [%]
O=C(Nc1c(F)cccc1F)c1cc(C(=O)c2ccccc2F)c[nH]1 [GSK1326180],0,0,0,3,9,0,0,0,0,10
CN1CCN(Cc2ccc(NC(=O)Nc3ccc(N(C)c4ccnc(Nc5ccc(CS(C)(=O)=O)cc5)n4)cc3)cc2)CC1.Cl [GW827654],13,32,60,61,31,32,1,25,74,86
Nc1ncc(-c2ccc3nccc(-c4ccncc4)c3c2)cc1S(=O)(=O)N1CCCCC1 [GSK1693850],0,0,15,0,0,0,0,0,13,33
COc1ccc(C2=C(Nc3cccc(O)c3)C(=O)NC2=O)cc1 [SB-390766],0,46,0,0,19,0,0,0,0,0
COc1cc(Nc2nccc(N3CCC(NS(=O)(=O)c4ccc(NC(C)=O)cc4)CC3)n2)cc(OC)c1OC [GSK1379825],0,14,1,0,15,13,0,0,6,14
CN(C)c1ncnc2nc[nH]c12 [SKF-31736],0,0,9,23,9,49,28,46,54,8
COc1cccc(-c2nc(-c3ccccc3)[nH]c2-c2ccncc2)c1 [SB-610250],0,0,0,0,0,22,0,0,0,0
CC(C)c1nc(-c2cccc(NS(=O)(=O)c3c(F)cccc3F)c2)c(-c2ccnc(Nc3ccc(N4CCOCC4)nc3)n2)s1.Cl [GSK1723980],0,0,0,0,40,0,5,35,15,98.6
